Laboratory results as given in the supplement of paper PMC10849652.
Targets with a hit are over-represented here; the source holds about 7,900 in all. About 0.6% of all pairs of compound and target were hits.

Assays:
Experiment in all cases: log2 fold change, soluble protein after heating vs DMSO (PISA); higher = thermal stabilisation; K562 cells, 10 uM, 30 min; active = over 0.2 and 3.5 SD of the protein, either way, in both replicates (recomputed)
[1] = compound: Cc1ccc(NC(=O)c2ccc(CN3CC[C@H](N(C)C)C3)c(C(F)(F)F)c2)cc1Nc1nccc(-c2cncnc2)n1 [bafetinib]
In short: (§1)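 For each measurement, 10 μM compound was applied for 30 min to K562 cells at 2×10^6 cells/mL. Aliquots were heated for 3 min across 48°C-58°C, pooled, and extracted in PBS with 0.5% NP-40 at 4°C; the supernatant after 21,000xg for 90 min was soluble protein. This was quantified by TMTpro 16plex LC-MS/MS with channel sums equalised, and thermal stability was reported relative to control samples from duplicates, on a log2 fold-change scale.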

[2] = compound: Cc1cccc(CC(=O)N2CCc3c2ccc(-c2cn(C)c4ncnc(N)c24)c3F)n1
In short: as §1

[3] = compound: Cc1cn(-c2cc(NC(=O)c3ccc(C)c(Nc4nccc(-c5cccnc5)n4)c3)cc(C(F)(F)F)c2)cn1 [nilotinib]
In short: as §1

[4] = compound: Cc1nc(Nc2n[nH]c3c2CN(C(=O)N[C@H](CN(C)C)c2ccccc2)C3(C)C)c2sccc2n1
In short: as §1

[5] = compound: Cc1nc(Nc2ncc(C(=O)Nc3c(C)cccc3Cl)s2)cc(N2CCN(CCO)CC2)n1 [dasatinib]
In short: as §1

[6] = compound: Cc1ncc(-c2ccnc(Nc3ccc(S(C)(=O)=O)cc3)n2)n1C(C)C
In short: as §1

[7] = compound: Cn1cc(-c2ccc3c(c2)CCN3C(=O)Cc2cccc(C(F)(F)F)c2)c2c(N)ncnc21
In short: as §1

[8] = compound: Cn1cc(-c2ccc3nnc(C(F)(F)c4ccc5ncccc5c4)n3n2)cn1
In short: as §1

[9] = compound: Cn1cncc1[C@@](N)(c1ccc(Cl)cc1)c1ccc2c(c1)c(-c1cccc(Cl)c1)cc(=O)n2C [tipifarnib]
In short: as §1

[10] = compound: FC(F)(F)c1ccc(/C=C/c2nc(COc3ccc(CCCCn4ccnn4)cc3)co2)cc1 [mubritinib]
In short: as §1

[11] = compound: NC(=O)Nc1cc(-c2cccc(F)c2)sc1C(=O)N[C@H]1CCCNC1
In short: as §1

[12] = compound: NC(=O)c1cnc(N[C@@H]2CCCC[C@@H]2N)nc1Nc1cccc(-n2nccn2)c1
In short: as §1

[13] = compound: NC1(c2ccc(-c3nc4ccn5c(=O)[nH]nc5c4cc3-c3ccccc3)cc2)CCC1
In short: as §1

[14] = compound: NCC(=O)Nc1ccc(-n2nc(C(F)(F)F)cc2-c2ccc3c(ccc4ccccc43)c2)cc1
In short: as §1

[15] = compound: Nc1ccccc1NC(=O)c1ccc(CNC(=O)OCc2cccnc2)cc1 [entinostat]
In short: as §1

[16] = compound: O=C(CCCCCCC(=O)Nc1ccccc1)NO [vorinostat]
In short: as §1

[17] = compound: O=C(CCCCCCNC(=O)c1cnc(N(c2ccccc2)c2ccccc2Cl)nc1)NO [citarinostat]
In short: as §1

[18] = compound: O=C(O)c1ccc2c(c1)nc(Nc1cccc(Cl)c1)c1ccncc12 [silmitasertib]
In short: as §1

[19] = compound: O=C1NC(=O)C(c2cnc3ccccn23)=C1c1cn2c3c(cc(F)cc13)CN(C(=O)N1CCCCC1)CC2
In short: as §1

[20] = compound: c1cc(OCCN2CCCCC2)cc(-c2n[nH]c3ccc(-c4nnc[nH]4)cc23)c1
In short: as §1

Measured: log2 fold change

RAB3IL1 (UniProt Q8TBN0)
Sequence of UniProt Q8TBN0 (Q8TBN0 whole entry, looked up): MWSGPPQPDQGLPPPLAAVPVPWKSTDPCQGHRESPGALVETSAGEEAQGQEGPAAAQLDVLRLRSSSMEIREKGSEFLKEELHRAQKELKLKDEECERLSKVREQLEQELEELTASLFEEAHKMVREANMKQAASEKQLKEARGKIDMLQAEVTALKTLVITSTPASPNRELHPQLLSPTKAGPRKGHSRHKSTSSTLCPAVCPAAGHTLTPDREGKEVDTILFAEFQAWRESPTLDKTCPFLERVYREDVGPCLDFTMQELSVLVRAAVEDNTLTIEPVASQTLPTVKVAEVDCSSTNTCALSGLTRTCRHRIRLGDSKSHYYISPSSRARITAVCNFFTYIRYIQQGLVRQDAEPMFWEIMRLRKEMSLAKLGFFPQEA
inactive: [1] -0.025 | [2] 0.034 | [3] -0.016 | [4] 0.012 | [5] -0.054 | [6] -0.015 | [7] -0.007 | [8] 0.002 | [9] -0.051 | [10] 0.017 | [11] 0.041 | [12] -0.011 | [13] -0.025 | [14] -0.046 | [15] -0.019 | [16] -0.032 | [17] 0.035 | [18] 0.053 | [19] -0.038 | [20] 0.008

RPS6KA3 (UniProt P51812)
Sequence of UniProt P51812 (P51812 whole entry, looked up): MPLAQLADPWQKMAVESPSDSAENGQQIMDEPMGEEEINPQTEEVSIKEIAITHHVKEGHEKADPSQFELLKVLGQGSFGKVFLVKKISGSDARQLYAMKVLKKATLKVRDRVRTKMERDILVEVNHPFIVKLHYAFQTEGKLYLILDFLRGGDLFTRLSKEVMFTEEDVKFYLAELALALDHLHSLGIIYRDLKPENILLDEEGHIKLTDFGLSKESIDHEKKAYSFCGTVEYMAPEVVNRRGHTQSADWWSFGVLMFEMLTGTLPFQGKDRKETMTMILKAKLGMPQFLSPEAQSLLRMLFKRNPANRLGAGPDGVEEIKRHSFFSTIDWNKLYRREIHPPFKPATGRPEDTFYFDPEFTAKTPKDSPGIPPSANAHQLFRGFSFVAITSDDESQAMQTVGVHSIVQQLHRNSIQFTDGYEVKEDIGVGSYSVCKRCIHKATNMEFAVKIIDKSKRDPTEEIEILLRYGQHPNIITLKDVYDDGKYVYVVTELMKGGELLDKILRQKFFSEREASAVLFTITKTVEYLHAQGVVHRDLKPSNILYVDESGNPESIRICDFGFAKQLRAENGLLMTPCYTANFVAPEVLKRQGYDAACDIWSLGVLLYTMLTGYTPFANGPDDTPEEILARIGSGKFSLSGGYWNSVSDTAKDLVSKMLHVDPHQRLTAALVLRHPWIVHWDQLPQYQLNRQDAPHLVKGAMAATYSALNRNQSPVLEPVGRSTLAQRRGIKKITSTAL
active: [4] -0.798
inactive: [1] -0.065 | [2] 0.046 | [3] 0.035 | [5] -0.195 | [6] -0.019 | [7] -0.022 | [8] 0.031 | [9] -0.028 | [10] 0.02 | [11] -0.076 | [12] -0.177 | [13] -0.203 | [14] -0.029 | [15] 0.044 | [16] 0.048 | [17] 0.079 | [18] -0.038 | [19] -0.046 | [20] -0.241

RDH13 (UniProt Q8NBN7)
Sequence of UniProt Q8NBN7 (Q8NBN7 whole entry, looked up): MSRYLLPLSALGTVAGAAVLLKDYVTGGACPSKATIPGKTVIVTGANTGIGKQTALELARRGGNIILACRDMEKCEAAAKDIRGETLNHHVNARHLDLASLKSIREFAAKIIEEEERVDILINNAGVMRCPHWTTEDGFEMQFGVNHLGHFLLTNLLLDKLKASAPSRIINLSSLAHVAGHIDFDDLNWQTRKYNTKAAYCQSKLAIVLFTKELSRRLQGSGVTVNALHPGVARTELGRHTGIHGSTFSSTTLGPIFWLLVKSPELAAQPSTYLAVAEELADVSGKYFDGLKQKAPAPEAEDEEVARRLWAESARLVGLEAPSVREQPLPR
inactive: [1] -0.068 | [2] -0.03 | [3] 0.011 | [4] -0.044 | [5] -0.131 | [6] 0.019 | [7] 0.027 | [8] 0.016 | [9] 0.022 | [10] -0.032 | [11] -0.038 | [12] -0.049 | [13] -0.064 | [14] -0.055 | [15] -0.032 | [16] 0.002 | [17] 0.029 | [18] -0.013 | [19] -0.029 | [20] -0.02

RHEB (UniProt Q15382)
Sequence of UniProt Q15382 (Q15382 whole entry, looked up): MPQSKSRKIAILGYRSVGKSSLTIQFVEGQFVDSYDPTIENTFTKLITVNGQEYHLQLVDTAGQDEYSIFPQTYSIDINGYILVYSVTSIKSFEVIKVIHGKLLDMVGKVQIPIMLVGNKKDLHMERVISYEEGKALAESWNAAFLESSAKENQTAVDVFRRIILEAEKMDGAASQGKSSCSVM
inactive: [1] 0.01 | [2] 0.004 | [3] -0.027 | [4] 0.001 | [5] 0.004 | [6] 0.04 | [7] 0.035 | [8] 0.001 | [9] -0.042 | [10] 0.004 | [11] -0.042 | [12] -0.014 | [13] -0.058 | [14] -0.029 | [15] -0.012 | [16] 0.002 | [17] 0.022 | [18] -0.033 | [19] -0.038 | [20] -0.025

RAB33B (UniProt Q9H082)
Sequence of UniProt Q9H082 (Q9H082 whole entry, looked up): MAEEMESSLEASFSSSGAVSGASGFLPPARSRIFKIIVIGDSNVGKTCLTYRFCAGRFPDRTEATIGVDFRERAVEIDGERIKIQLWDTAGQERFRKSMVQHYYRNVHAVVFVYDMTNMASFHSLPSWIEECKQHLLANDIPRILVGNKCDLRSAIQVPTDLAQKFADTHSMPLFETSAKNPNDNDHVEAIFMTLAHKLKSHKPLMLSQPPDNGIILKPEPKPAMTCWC
inactive: [1] -0.01 | [2] 0.012 | [3] 0.01 | [4] 0.018 | [5] -0.058 | [6] 0.022 | [7] 0 | [8] 0.151 | [9] 0.024 | [10] -0.01 | [11] -0.032 | [12] 0.014 | [13] 0.037 | [14] -0.019 | [15] -0.035 | [16] -0.021 | [17] -0.016 | [18] -0.014 | [19] -0.048 | [20] -0.032

RSF1 (UniProt Q96T23)
Sequence of UniProt Q96T23 (Q96T23 whole entry, looked up): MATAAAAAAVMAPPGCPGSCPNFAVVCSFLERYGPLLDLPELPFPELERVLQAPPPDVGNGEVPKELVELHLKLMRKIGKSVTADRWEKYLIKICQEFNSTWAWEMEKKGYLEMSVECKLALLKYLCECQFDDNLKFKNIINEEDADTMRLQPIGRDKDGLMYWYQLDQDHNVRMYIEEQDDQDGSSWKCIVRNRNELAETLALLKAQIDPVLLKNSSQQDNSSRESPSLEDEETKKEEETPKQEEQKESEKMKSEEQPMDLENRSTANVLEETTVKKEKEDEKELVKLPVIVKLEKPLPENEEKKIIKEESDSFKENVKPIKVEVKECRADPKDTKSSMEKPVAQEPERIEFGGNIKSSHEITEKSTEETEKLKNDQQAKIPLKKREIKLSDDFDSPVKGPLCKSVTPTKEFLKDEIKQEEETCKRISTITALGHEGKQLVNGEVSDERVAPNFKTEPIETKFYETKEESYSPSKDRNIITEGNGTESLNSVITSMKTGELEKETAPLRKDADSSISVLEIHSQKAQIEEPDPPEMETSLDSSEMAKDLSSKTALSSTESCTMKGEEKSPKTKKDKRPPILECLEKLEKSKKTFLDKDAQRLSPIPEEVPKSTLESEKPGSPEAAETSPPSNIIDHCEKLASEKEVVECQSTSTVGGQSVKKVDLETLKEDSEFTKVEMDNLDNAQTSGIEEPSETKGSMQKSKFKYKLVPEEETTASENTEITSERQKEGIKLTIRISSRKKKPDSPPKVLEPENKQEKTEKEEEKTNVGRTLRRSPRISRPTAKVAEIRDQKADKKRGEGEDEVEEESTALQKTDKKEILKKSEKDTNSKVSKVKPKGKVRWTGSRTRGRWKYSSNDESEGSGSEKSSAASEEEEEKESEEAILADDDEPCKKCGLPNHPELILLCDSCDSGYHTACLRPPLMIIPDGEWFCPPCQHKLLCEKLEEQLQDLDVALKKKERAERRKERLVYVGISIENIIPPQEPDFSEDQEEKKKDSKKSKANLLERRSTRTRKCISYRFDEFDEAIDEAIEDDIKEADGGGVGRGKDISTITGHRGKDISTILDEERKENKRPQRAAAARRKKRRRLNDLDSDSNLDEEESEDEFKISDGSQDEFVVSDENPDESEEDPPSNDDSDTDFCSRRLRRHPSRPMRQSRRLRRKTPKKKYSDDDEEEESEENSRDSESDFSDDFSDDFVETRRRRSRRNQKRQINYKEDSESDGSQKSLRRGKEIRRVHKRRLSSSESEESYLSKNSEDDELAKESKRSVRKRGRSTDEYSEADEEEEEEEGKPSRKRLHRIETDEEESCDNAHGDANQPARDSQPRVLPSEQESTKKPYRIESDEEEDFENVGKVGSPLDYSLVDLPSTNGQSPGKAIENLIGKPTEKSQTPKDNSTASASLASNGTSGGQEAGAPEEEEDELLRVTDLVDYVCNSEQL
inactive: [1] 0.117 | [2] -0.027 | [3] 0.087 | [4] -0.102 | [5] -0.082 | [6] -0.096 | [7] 0.046 | [8] 0.079 | [9] -0.222 | [10] 0.237 | [11] -0.17 | [12] -0.078 | [13] -0.246 | [14] -0.198 | [15] 0.073 | [16] 0.028 | [17] -0.087 | [18] 0.04 | [19] -0.182 | [20] 0.081

RPS4X (UniProt P62701)
inactive: [1] 0.332 | [2] 0 | [3] 0.051 | [4] 0.206 | [5] 0.061 | [6] -0.048 | [7] -0.251 | [8] -0.079 | [9] 0.112 | [10] -0.105 | [11] 0.088 | [12] 0.095 | [13] 0.216 | [14] 0.088 | [15] -0.048 | [16] 0.005 | [17] -0.104 | [18] 0.014 | [19] 0.126 | [20] -0.204

RCC1 isoform 2 (UniProt P18754)
Sequence of UniProt P18754 (P18754 whole entry, looked up): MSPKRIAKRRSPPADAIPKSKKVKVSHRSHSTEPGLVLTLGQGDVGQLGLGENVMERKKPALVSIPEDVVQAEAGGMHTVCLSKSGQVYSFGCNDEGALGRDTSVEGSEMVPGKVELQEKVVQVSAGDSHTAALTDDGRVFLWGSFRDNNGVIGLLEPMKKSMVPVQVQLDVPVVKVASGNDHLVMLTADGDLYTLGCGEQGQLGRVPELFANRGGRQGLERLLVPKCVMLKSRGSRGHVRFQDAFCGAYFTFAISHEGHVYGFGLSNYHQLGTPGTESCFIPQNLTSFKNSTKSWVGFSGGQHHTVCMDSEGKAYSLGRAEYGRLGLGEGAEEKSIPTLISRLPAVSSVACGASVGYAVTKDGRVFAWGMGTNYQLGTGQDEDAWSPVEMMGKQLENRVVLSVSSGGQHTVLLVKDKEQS
inactive: [1] 0.013 | [2] 0.002 | [3] 0.069 | [4] -0.137 | [5] -0.159 | [6] 0 | [7] 0.139 | [8] -0.004 | [9] -0.112 | [10] 0.296 | [11] -0.084 | [12] -0.174 | [13] -0.18 | [14] -0.066 | [15] 0.132 | [16] 0.094 | [17] 0.026 | [18] -0.056 | [19] -0.132 | [20] -0.024

RBM12 (UniProt Q9NTZ6)
inactive: [1] 0.026 | [2] 0.046 | [3] -0.108 | [4] -0.227 | [5] -0.287 | [6] -0.09 | [7] 0.048 | [8] 0.015 | [9] -0.061 | [10] 0.032 | [11] -0.044 | [12] -0.062 | [13] -0.219 | [14] -0.106 | [15] 0.133 | [16] 0.128 | [17] 0.107 | [18] -0.026 | [19] -0.219 | [20] -0.002

SFXN5 (UniProt Q8TD22)
Sequence of UniProt Q8TD22 (Q8TD22 whole entry, looked up): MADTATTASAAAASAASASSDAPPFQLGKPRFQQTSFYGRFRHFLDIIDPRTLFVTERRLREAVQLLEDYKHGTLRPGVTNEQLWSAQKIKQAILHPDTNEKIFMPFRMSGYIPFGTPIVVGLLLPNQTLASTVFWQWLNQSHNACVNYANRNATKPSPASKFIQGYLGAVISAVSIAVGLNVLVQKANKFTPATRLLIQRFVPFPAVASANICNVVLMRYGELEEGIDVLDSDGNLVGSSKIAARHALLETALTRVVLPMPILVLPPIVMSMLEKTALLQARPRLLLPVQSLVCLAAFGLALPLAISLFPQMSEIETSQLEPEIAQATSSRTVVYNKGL
active: [1] -0.3
inactive: [2] 0.017 | [3] -0.052 | [4] 0.049 | [5] 0.084 | [6] 0.134 | [7] 0.107 | [8] 0.093 | [9] 0.022 | [10] 0.041 | [11] -0.043 | [12] 0.042 | [13] -0.072 | [14] -0.095 | [15] -0.068 | [16] 0.019 | [17] -0.028 | [18] -0.003 | [19] 0.012 | [20] 0.072

RAP2C (UniProt Q9Y3L5)
Sequence of UniProt Q9Y3L5 (Q9Y3L5 whole entry, looked up): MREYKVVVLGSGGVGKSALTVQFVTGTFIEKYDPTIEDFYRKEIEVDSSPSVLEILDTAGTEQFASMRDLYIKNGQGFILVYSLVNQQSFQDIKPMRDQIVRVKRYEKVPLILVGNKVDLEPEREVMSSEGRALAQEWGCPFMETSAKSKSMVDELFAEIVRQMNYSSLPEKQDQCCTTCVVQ
inactive: [1] 0.115 | [2] 0.157 | [3] 0.181 | [4] 0.069 | [5] 0.018 | [6] 0.019 | [7] 0.047 | [8] -0.032 | [9] 0.086 | [10] 0.041 | [11] 0.072 | [13] 0.133 | [14] 0.118 | [15] -0.045 | [16] 0.051 | [17] 0.056 | [18] -0.04 | [19] -0.008 | [20] -0.061
active: [12] 0.299

SIRT2 (UniProt Q8IXJ6)
Sequence of UniProt Q8IXJ6 (Q8IXJ6 whole entry, looked up): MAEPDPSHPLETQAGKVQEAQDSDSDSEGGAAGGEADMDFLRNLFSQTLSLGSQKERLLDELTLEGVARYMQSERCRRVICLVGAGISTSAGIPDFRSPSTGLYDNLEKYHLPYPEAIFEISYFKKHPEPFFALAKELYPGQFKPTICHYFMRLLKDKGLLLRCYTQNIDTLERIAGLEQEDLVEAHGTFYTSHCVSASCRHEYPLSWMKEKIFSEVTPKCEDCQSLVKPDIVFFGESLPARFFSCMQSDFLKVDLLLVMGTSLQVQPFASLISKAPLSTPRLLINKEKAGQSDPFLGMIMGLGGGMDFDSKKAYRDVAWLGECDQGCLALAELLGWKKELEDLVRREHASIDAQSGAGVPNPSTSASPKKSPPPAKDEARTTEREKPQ
inactive: [1] -0.041 | [2] -0.003 | [3] 0.061 | [4] -0.006 | [5] -0.032 | [6] -0.051 | [7] 0.104 | [8] -0.002 | [9] 0.027 | [10] 0.067 | [11] -0.048 | [12] 0.023 | [13] -0.07 | [14] -0.066 | [15] -0.02 | [16] -0.039 | [17] -0.022 | [18] -0.035 | [19] -0.035 | [20] 0.033

RALA (UniProt P11233)
Sequence of UniProt P11233 (P11233 whole entry, looked up): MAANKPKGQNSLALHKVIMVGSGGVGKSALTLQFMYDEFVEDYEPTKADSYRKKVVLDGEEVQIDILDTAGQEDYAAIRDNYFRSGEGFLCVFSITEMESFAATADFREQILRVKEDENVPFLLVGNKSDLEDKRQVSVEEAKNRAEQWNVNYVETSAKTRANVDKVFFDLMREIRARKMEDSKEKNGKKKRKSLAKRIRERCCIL
inactive: [1] -0.026 | [2] 0.178 | [3] 0.064 | [4] -0.012 | [5] 0.027 | [6] -0.026 | [7] 0.014 | [8] 0.043 | [9] -0.06 | [10] 0.015 | [11] -0.03 | [12] -0.019 | [13] 0.057 | [14] 0.004 | [15] -0.064 | [16] 0.142 | [17] 0.082 | [18] -0.021 | [19] 0.028 | [20] -0.028

RSL1D1 (UniProt O76021)
inactive: [1] 0.288 | [2] -0.027 | [3] 0.117 | [4] 0.109 | [5] 0.239 | [6] 0.264 | [7] -0.427 | [8] -0.18 | [9] 0.15 | [10] -0.244 | [11] -0.001 | [12] 0.207 | [13] 0.339 | [14] 0.188 | [15] -0.133 | [16] -0.016 | [17] -0.105 | [18] 0.329 | [19] 0.409 | [20] -0.265

SEC31A (UniProt O94979)
inactive: [1] 0.011 | [2] 0.019 | [3] -0.11 | [4] -0.042 | [5] -0.134 | [6] 0.054 | [7] -0.031 | [8] -0.057 | [9] -0.065 | [10] 0.079 | [11] -0.078 | [12] -0.024 | [13] -0.022 | [14] -0.099 | [15] 0.041 | [16] 0.003 | [17] 0.042 | [18] 0.063 | [19] -0.048 | [20] 0.07

RETSAT (UniProt Q6NUM9)
active: [6] 0.511
inactive: [1] -0.011 | [2] -0.034 | [3] 0.154 | [4] -0.076 | [5] -0.001 | [7] 0.045 | [8] -0.002 | [9] -0.052 | [10] 0.182 | [11] -0.058 | [12] -0.05 | [13] -0.028 | [14] -0.019 | [15] 0.129 | [16] -0.048 | [17] 0.028 | [18] -0.014 | [19] 0.026 | [20] -0.047
